An excerpt weighted towards active compounds, which were near 4% of everything screened.
FBA Mtb inh – inhibits M. tuberculosis FBA enzyme; P9WQA3; purified M. tuberculosis FBA, fluorescence read-out; inhibition, % at 1 µM; actives 2.3% (n = 360,000); AID 588726; in the data active = inhibition above about 27%;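 also: 0% = vehicle and 100% = reference inhibitor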
Target sequence (P9WQA3 whole entry, looked up): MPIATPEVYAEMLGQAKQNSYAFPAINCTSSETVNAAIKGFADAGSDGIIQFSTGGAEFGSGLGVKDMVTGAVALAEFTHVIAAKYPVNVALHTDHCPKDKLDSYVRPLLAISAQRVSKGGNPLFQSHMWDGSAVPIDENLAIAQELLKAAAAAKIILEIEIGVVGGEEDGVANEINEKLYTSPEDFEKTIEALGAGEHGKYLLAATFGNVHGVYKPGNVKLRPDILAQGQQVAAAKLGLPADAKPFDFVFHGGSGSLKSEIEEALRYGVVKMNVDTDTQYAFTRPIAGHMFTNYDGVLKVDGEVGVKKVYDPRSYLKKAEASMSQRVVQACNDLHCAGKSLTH
Mtb betalactam – beta-lactam sensitization of Mtb H37Rv. inhibition, % at 25 µM. M. tuberculosis H37Rv growth with meropenem, percent inhibition. actives 0.27% (n = 330,000); call rule not given here;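 also: growth measured after seven days incubation then overnight dye step; 0% = bacteria only wells and 100% = bacteria with antibiotic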
GDH-TPI inh – GDH-TPI coupled enzyme inhibition counter-screen | inhibition, % at 4.8 µM | AID 588335 | GDH-TPI coupled enzyme counterscreen, NADH absorbance | actives 1.2% (n = 360,000);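 also: 0% = DMSO wells and 100% = wells lacking the enzyme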
MazEF act – MazEF (E. coli) toxin RNase activation | P0AE70 | activation, % at 20 µM | FAM/BHQ RNA-DNA oligo cleavage fluorescence, 5 h | actives 0.32% (n = 350,000); in the data active = activation above about 50%
Target sequence (P0AE70 whole entry, looked up): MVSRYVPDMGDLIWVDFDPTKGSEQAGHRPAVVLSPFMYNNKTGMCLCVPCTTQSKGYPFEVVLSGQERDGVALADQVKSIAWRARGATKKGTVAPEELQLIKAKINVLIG
CCHF vOTU inh – CCHFV vOTU protease inhibition | Pep-AMC fluorescence | inhibition, % at 11.5 µM | actives 0.55% (n = 370,000); also: 0% = vehicle wells with enzyme and 100% = no enzyme wells
Active calls of the source: *; nt = not tested or not shown; + = active, no number. Rule as the data show it, unless noted: active = inhibition above about 30%; inactive = the rest.

SMILES	FBA Mtb inh	Mtb betalactam	GDH-TPI inh	MazEF act	CCHF vOTU inh
CCC[C@@H](/C=C/C(=O)OC(C)(C)C)Sc1ccc(N)cc1	nt	nt	nt	nt	16
CC(=O)c1cc(-c2ccccc2)c(=O)n2c1CCC2	nt	nt	nt	nt	-1
CNc1oc(-c2ccc(Cl)cc2)nc1C#N	+	8	0	2	-172
COc1cccc(CN(C)Cc2cc(=O)oc3cc(O)c(Cl)cc23)c1	164*	-4	9	7	-103
Cn1c(=O)n(C)c2cc(/C=N/N=C3/NC(=O)C(CC(=O)O)S3)ccc21 (centres undefined)	-1	3	38*	7	-1
O=C(Nc1nc2ccccc2s1)c1cc(-c2ccco2)nc2ccccc12	6	7	17	-3	-17
Cc1c(C)c2c(OCC(=O)Nc3ccc(CCO)cc3)cc3c(c2oc1=O)CCC(C)(C)O3	+	-3	24	-7	-94
CC(C)c1ccc(OCCCN2CCC(C(O)(c3ccccc3)c3ccccc3)CC2)cc1	nt	nt	nt	nt	24
COc1ccccc1/C=C/C=N/NC(=O)CC1C(=O)NN=C1C (centres undefined)	0	-6	37*	3	-7
COc1cccc(OCC(=O)NNC(=O)C(=O)Nc2cccc(C)c2)c1	0	99	9	-3	12
CCOc1cc(CN2CCN(c3ccc(C(C)=O)cc3)CC2)ccc1OC	3	1	38*	-1	-5
Cc1ccc(CCNC(=O)C2CCCN(S(=O)(=O)c3c(C)noc3/C=C/N(C)C)C2)cc1 (centres undefined)	-2	-8	53*	8	10
Cc1ccc2c(c1)N(CCCC(=O)NCc1c(F)cccc1F)C(=O)CO2	nt	nt	nt	nt	1
Cc1cccn2c(=O)c3cc(C(=O)N4CCCC(C)C4)sc3nc12 (centres undefined)	22	-3	21	-1	8
Cn1c(C(=O)NCc2ccccn2)cc2c(=O)n3ccccc3nc21	196*	-3	27	6	-164
O=C(Cc1cccs1)NC1CCCCN(Cc2ccc(Cl)cc2)C1=O (centres undefined)	nt	nt	nt	nt	1
Cc1ccc(-n2nc3c4c(cccc4c2=O)-c2ccccc2-3)cc1	2	8	33*	6	-1
Cc1nc(CC(=O)c2ccc(O)c(C)c2O)cs1	-1	-2	59*	0	16
Cc1cccc(NC(=O)c2ccc(NCCc3ccccc3)c([N+](=O)[O-])c2)c1	3	4	-3	575*	-2
COc1ccc(-n2c(SCC(=O)Nc3ccc(Oc4ccccc4)cc3)nnc2-c2ccc(C)cc2)cc1	nt	nt	nt	nt	3
COC(=O)c1ccccc1NC(=O)NCC1CCN(Cc2ccc(OC)cc2)CC1	nt	nt	nt	nt	-2
CSc1ccc(/C=N/n2nnnc2N)cc1	18	-7	43*	2	-20
COC(=O)C1CN(Cc2ccc(OC)cc2)CCS(=O)(=O)N1Cc1cn(CCOC(C)=O)nn1 (centres undefined)	nt	nt	nt	nt	-9
CC1=NN(c2cccc(F)c2)C(=O)/C1=C/c1ccc(N(C)C)cc1	1	-1	17	16	0
C(=C\c1ccccn1)/c1cccnc1	0	nt	6	nt	-3
SMILES	FBA Mtb inh	Mtb betalactam	GDH-TPI inh	MazEF act	CCHF vOTU inh
Fc1ccccc1Cn1ccc2ccc(-c3ccc4ccn(Cc5ccccc5F)c4c3)cc21	nt	nt	nt	nt	-6
CCCCN1C2=C(C(=O)CC(C)(C)C2)C(c2ccccc2)C2=C1c1ccccc1C2=O (centres undefined)	-1	-9	5	7	-8
O=C(CS(=O)(=O)Cc1ccccc1)NCc1ccccc1Cl	-1	-9	3	-20	0
Cc1cccn2c(=O)c3cc(C(=O)NCc4ccccc4)c(=N)n(CCCN4CCOCC4)c3nc12	125*	nt	6	-2	-178
CCOC(=O)/C(=C\C=C\c1ccccc1)NC(=O)c1ccccc1	3	6	67*	0	0
CCc1cc(=O)oc2c(CNCc3ccc(OC)cc3OC)c(O)c(Cl)cc12	+	1	16	4	-362
Cc1nc2ccccn2c1C(=O)N/N=C/c1cc(C)n(-c2ccc(Cl)cc2)c1C	5	6	36*	6	15
COC(=O)[C@]12C[C@H](CC(=O)NCc3cccc(C(F)(F)F)c3)C(=O)N(Cc3cccc4ccccc34)C1=C[C@H](C(C)(C)C)O[C@@H]2C	nt	nt	nt	nt	28
CCOc1ccccc1Nc1cc2n(c(=O)n1)CCc1cc(OC)c(OC)cc1-2	-2	-1	34*	17	17
COc1ccc(C2C(C(=O)N3CCC(C)CC3)CC(=O)N2c2ccc(OC)cc2)cc1 (centres undefined)	nt	nt	nt	nt	-2
CN(C)[C@H]1CCN(c2ccc3c(c2)O[C@@H]2CCN(C2)S3(=O)=O)C1	nt	nt	nt	nt	-1
C[C@@H]1CN([C@@H](C)CO)C(=O)CCCn2nncc2CO[C@H]1CN(C)S(C)(=O)=O	2	nt	5	-6	-7
Cc1c(CCC(=O)O)c(=O)n2c([nH]c3ccccc32)c1C#N	+	3	9	3	-91
Cc1cc(=O)oc2cc(OCCSCCN3CCCCC3)ccc12	26	-6	36*	6	-17
COc1cc(OC)c(NC(=O)C2CCN(S(=O)(=O)c3ccc4c(c3)CC(C)N4C(C)=O)CC2)cc1Cl (centres undefined)	-2	-4	2	-19	8
CN(C)/N=C/c1ccc([N+](=O)[O-])cc1[N+](=O)[O-]	1	1	-3	3	-9
CCN(CC)c1ccc2c(O)cc(=O)oc2c1	22	-3	23	-13	-16
OCc1cc(C(O)CNCCCCCCOCCCCc2ccccc2)ccc1O (centres undefined)	28*	6	3	21	-9
CCC(C(=O)Nc1cccc(C(=O)O)c1C)c1ccccc1 (centres undefined)	143*	-3	8	6	-4
CCCN1CCN(CC(=O)Nc2nncs2)CC1	1	2	-1	-2	12
O=C(O)CC1S/C(=N/N=C/C=C/c2ccccc2)NC1=O (centres undefined)	-2	7	50*	1	18
O=C(CNC(=O)c1sc2ccccc2c1Cl)NC1CC1	5	-3	-1	4	7
CCCCS(=O)(=O)N1CCCc2nc(-c3ccc(F)cc3)ccc21	nt	nt	nt	nt	-4
O=C(Nc1cc(Sc2ccccn2)cc([N+](=O)[O-])c1)c1cccc(Cl)c1	0	9	0	76*	3
CCS(=O)(=O)Nc1ccc(-c2nc3cccnc3s2)cc1	+	-7	24	2	-242
SMILES	FBA Mtb inh	Mtb betalactam	GDH-TPI inh	MazEF act	CCHF vOTU inh
CCOC(=O)C1CCCN(C(=O)c2cn(CC)c3ccc(S(=O)(=O)N4CCCC4)cc3c2=O)C1 (centres undefined)	-2	-4	38*	4	6
O=C(Nc1nc2ncccn2c1-c1ccc(F)c(F)c1)C1CC1	nt	nt	nt	nt	-45
Cc1ccc(NC(=O)[C@H]2CC(=O)O[C@@H]2c2ccccc2)cc1C	nt	nt	nt	nt	4
COc1ccc2c(c1)c(C(=O)N/N=C/c1ccc(O)c(O)c1)c(C)n2C	-5	2	44*	6	3
CC(=O)Nc1ccc(S(=O)(=O)NC(C)CCc2ccccc2)cc1 (centres undefined)	1	1	4	4	-11
COC(=O)[C@]12C[C@H](CC(=O)N3CCN(C(=O)C4CC4)CC3)C(=O)N(Cc3ccc(Cl)cc3Cl)C1=C[C@H](C(C)C)O[C@@H]2C1CC1	nt	nt	nt	nt	7
C[C@H](CO)N1C[C@H](C)[C@H](CN(C)S(C)(=O)=O)OCc2cnnn2CCCC1=O	4	nt	8	68*	4

Bioassay records: PubChem BioAssay, several laboratories
